# According to the supplement of paper PMC10849652:
# Targets with a hit are over-represented here; the source holds about 7,900 in all. About 0.6% of all pairs of compound and target were hits. Unmarked numbers belong to inactive results.
# Compound: CN1CCC(CNc2ccc3ncc(-c4cccc(OC(F)(F)F)c4)n3n2)CC1
# Test: log2 fold change, soluble protein after heating vs DMSO (PISA); higher = thermal stabilisation; K562 cells, 10 uM, 30 min; active = over 0.2 and 3.5 SD of the protein, either way, in both replicates (recomputed)
# How it was run: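 Thermal stability values are relative to control samples and come from duplicates. They are expressed as log2 fold changes. For measurement, K562 cells (2×10^6 cells/mL) received 10 μM compound for 30 min, and aliquots were heated for 3 min over 48°C-58°C, pooled, and extracted at 4°C in PBS with 0.5% NP-40. Soluble protein, the supernatant after 21,000xg for 90 min, was quantified by TMTpro 16plex LC-MS/MS with equalised channel sums.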
# Chain of UniProt P37268 (P37268 whole entry, looked up): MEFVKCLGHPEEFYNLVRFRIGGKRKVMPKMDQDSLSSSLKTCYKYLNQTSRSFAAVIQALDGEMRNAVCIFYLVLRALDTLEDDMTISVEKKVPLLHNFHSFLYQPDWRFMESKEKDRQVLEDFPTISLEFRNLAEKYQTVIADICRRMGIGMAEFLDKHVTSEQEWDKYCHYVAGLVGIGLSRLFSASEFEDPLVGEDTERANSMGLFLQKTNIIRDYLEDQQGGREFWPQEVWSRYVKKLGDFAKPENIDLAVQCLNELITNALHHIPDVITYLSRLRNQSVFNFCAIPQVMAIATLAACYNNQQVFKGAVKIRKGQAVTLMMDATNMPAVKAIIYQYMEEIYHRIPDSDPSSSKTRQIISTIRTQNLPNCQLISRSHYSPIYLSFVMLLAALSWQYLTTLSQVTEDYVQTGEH
# Chain of UniProt P39748 (P39748 whole entry, looked up): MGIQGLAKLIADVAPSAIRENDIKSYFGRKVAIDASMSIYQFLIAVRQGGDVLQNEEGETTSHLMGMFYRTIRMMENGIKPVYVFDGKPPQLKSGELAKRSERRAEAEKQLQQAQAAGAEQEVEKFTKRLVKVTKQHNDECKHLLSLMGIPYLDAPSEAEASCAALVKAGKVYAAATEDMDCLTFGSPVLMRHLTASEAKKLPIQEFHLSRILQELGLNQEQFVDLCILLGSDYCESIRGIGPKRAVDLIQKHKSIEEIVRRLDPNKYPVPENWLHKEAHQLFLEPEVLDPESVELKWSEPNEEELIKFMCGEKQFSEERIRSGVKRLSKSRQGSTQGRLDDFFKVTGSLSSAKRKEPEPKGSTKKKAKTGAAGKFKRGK
# Chain of UniProt Q9Y692 (Q9Y692 whole entry, looked up): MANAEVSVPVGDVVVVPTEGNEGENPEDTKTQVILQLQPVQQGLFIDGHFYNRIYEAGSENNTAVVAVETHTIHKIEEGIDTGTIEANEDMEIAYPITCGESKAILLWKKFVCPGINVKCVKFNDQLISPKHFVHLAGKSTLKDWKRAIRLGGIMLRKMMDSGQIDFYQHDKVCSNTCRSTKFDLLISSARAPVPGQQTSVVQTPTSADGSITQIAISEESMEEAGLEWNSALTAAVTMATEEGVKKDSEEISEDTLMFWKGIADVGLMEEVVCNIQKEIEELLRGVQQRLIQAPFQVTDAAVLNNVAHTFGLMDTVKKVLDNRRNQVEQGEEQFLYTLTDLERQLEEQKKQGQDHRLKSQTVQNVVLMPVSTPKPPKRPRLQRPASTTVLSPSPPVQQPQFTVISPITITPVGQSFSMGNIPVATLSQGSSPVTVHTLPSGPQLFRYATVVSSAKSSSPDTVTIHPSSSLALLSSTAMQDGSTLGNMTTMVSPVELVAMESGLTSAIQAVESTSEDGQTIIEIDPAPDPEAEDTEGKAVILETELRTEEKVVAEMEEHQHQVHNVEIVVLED
# Chain of UniProt O43524 (O43524 whole entry, looked up): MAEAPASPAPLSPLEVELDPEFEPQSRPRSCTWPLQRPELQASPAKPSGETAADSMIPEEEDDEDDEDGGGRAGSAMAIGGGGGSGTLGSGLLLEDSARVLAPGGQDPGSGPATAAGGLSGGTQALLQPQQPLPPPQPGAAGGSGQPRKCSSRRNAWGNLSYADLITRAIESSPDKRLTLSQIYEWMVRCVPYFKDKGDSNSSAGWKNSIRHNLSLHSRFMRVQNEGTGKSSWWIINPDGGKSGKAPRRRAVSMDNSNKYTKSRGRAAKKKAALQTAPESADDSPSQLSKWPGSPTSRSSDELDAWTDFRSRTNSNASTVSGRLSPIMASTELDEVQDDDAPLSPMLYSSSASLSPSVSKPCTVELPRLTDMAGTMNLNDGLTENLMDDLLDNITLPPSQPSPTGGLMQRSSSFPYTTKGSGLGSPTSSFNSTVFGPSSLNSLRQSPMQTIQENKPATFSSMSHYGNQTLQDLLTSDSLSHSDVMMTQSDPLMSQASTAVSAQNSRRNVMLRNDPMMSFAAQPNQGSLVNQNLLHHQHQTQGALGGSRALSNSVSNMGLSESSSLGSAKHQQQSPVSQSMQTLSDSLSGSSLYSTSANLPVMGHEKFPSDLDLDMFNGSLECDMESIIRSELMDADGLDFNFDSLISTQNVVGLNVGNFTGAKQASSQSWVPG
# Chain of UniProt P14324 (P14324 whole entry, looked up): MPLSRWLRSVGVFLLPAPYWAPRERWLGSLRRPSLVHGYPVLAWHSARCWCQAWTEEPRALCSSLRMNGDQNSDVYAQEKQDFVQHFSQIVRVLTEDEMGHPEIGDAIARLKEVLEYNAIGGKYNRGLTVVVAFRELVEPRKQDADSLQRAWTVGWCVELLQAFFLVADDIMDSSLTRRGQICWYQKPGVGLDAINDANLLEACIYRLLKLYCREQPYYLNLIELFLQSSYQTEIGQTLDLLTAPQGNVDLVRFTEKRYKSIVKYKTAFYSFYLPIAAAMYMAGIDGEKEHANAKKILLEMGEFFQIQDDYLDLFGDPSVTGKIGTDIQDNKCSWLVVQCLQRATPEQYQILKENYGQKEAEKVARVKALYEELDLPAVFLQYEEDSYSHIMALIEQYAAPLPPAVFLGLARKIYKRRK
# Chain of UniProt Q9Y3I1 (Q9Y3I1 whole entry, looked up): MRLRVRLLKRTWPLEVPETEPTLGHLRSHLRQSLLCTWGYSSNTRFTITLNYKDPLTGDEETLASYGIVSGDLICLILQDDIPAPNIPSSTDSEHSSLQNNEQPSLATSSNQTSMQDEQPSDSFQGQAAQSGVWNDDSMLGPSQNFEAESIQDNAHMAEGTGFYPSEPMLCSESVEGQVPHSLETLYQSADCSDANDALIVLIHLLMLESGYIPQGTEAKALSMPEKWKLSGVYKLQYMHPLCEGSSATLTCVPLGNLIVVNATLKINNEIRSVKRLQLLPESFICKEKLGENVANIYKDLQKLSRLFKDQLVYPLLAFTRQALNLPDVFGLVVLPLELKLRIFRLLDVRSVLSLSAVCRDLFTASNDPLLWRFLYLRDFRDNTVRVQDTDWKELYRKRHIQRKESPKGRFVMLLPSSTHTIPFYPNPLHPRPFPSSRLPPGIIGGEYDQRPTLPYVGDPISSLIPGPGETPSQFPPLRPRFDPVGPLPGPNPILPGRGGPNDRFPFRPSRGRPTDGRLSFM
# Chain of UniProt P22570 (P22570 whole entry, looked up): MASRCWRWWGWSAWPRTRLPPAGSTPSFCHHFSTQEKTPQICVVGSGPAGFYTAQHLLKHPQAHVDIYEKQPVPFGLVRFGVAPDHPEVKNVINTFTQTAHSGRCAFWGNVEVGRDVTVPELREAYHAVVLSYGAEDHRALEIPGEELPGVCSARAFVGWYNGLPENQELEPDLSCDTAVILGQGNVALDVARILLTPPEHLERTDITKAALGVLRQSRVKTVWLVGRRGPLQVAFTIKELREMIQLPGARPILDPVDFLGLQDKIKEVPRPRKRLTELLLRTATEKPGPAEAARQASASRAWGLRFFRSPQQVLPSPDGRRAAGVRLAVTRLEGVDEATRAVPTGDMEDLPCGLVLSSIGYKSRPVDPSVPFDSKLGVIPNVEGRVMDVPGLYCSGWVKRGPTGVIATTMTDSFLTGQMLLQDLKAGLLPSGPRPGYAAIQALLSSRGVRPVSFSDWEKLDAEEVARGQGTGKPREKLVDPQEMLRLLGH
# Chain of UniProt P36969 (P36969 whole entry, looked up): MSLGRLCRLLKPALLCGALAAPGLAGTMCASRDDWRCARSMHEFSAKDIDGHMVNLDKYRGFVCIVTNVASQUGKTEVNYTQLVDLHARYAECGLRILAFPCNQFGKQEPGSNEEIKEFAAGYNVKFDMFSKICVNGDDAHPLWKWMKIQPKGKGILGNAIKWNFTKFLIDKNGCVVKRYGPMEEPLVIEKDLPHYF
# Chain of UniProt Q8N2G8 (Q8N2G8 whole entry, looked up): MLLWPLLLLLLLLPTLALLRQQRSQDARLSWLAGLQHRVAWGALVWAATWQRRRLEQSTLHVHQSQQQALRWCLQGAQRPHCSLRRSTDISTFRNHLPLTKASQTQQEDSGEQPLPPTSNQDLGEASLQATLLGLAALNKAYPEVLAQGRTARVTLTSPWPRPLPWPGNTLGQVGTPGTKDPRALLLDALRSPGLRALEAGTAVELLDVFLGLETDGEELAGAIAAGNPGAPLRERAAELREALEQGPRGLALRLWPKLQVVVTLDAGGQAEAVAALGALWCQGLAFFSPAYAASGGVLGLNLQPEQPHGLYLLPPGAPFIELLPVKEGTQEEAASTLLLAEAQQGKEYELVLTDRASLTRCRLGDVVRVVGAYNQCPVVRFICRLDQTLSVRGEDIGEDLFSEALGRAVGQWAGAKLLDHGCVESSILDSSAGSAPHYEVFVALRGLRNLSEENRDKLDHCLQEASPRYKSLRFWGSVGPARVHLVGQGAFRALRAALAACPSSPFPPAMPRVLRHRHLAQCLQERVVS
# Chain of UniProt P55084 (P55084 whole entry, looked up): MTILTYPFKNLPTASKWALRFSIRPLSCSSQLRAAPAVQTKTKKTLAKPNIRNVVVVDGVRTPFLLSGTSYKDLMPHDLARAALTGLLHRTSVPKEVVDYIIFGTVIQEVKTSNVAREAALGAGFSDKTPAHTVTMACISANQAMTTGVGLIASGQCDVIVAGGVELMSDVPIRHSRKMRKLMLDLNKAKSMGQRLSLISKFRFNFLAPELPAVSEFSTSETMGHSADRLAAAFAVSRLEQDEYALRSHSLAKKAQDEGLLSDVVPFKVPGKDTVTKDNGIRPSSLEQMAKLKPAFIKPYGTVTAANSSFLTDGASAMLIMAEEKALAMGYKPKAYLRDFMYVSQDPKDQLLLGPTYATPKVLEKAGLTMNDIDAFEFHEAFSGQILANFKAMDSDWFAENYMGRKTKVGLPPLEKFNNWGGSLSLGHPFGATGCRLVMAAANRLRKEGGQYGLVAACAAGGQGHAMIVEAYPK
# Chain of UniProt O14893 (O14893 whole entry, looked up): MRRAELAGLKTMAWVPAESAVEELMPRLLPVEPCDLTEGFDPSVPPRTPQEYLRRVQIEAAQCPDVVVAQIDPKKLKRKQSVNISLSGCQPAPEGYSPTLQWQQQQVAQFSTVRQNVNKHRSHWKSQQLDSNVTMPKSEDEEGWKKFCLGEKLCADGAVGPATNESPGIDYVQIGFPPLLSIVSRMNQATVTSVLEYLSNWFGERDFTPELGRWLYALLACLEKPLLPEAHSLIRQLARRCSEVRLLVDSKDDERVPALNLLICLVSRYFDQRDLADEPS
row,Target,log2 fold change
1,FAT1 (UniProt Q14517),0.082
2,GAB2 (UniProt Q9UQC2),-0.458
3,GLCCI1 (UniProt Q86VQ1),-0.328 (active)
4,FANCI (UniProt Q9NVI1),-0.188
5,GALNT11 (UniProt Q8NCW6),-0.009
6,FDPS (UniProt P14324),-0.608 (active)
7,HDAC1 (UniProt Q13547),-0.043
8,HDAC2 (UniProt Q92769),0.056
9,HDAC7 isoform 5 (UniProt Q8WUI4),-0.123
10,GEMIN2 (UniProt O14893),0.031
11,HPCAL1 (UniProt P37235),-0.032
12,HIP1R (UniProt O75146),-0.134
13,HADHB (UniProt P55084),-0.223
14,GHDC (UniProt Q8N2G8),-0.041
15,FEN1 (UniProt P39748),-0.283
16,GOPC (UniProt Q9HD26),0.485
17,FDFT1 (UniProt P37268),0.067
18,GAK (UniProt O14976),0.95
19,GSTP1 (UniProt P09211),-0.034
20,FOXO3 (UniProt O43524),-0.188
21,FDXR isoform 7 (UniProt P22570),-0.387 (active)
22,HNRNPH2 (UniProt P55795),-0.06
23,GLIPR2 (UniProt Q9H4G4),-0.239
24,FIBP (UniProt O43427),-0.229
25,HNRNPC isoform 2 (UniProt P07910),-0.067
26,FBXO7 (UniProt Q9Y3I1),0.003
27,GMEB1 (UniProt Q9Y692),-0.014
28,FANCD2 isoform 1 (UniProt Q9BXW9),-0.233
29,GPX4 (UniProt P36969),0.067
